Data published in the supplement of paper PMC9135407.
Counter-ions that a name gives are not always drawn. Among all 5,800 compounds or so, about 620 (11%) showed activity. The entries come from a sample that favours actives as a whole. Values without a mark were called inactive.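 Rule for the calls: active = score above a cut-off or among the top three wells of a plate; in these data no inactive exceeds 0.85.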

Test system: primary human hepatic stellate cells (donor 1)
Test: scaled lipid accumulation score (0 = DMSO-like, 1 = nortriptyline-like); higher = stronger HSC inactivation (lipid re-accumulation), active = hit call of the paper
Details: 48 h
[1] = library stock concentration: 3.33 mM
[2] = library stock concentration: 10 mM
[3] = library stock concentration: 80 uM
[4] = library stock concentration: 400 uM
[5] = library stock concentration: 2 mM
[6] = library stock concentration: 1 mM

With `C[C@H](Nc1ncnc2nc[nH]c12)c1cc2cccc(Cl)c2c(=O)n1-c1ccccc1` the “scaled lipid accumulation score” value [1] was ≤ 0 and the “scaled lipid accumulation score” value [2] was ≤ -0.001.

`CCCCN(Cc1ccc(C(=O)NO)cc1)C(=O)Nc1ccccc1` [Nexturastat A] was tested, and the “scaled lipid accumulation score” value [1] was ≤ -0.009 and the “scaled lipid accumulation score” value [2] was 0.176.

For `CCN(CC)CCNC(=O)c1ccc(NC(C)=O)cc1` [N-Acetylprocainamide hydrochloride], the “scaled lipid accumulation score” value [2] was ≤ 0.

For `CCN(CC)CCNC(=O)c1ccc(NC(C)=O)cc1` [Acecainide hydrochloride], the “scaled lipid accumulation score” value (library stock concentration: 6.4 mM) was ≤ 0.

`CCN(CC)Cc1ccc2cc(COC(=O)Nc3ccc(C(=O)NO)cc3)ccc2c1.Cl.O` [Givinostat (ITF2357)] was tested, and the “scaled lipid accumulation score” value [1] was 0.903 (active) and the “scaled lipid accumulation score” value [2] was 0.897 (active).

With `COc1ccc(S(=O)(=O)N2c3ccc(Cl)cc3[C@](O)(c3ccccc3Cl)[C@@H]2C(=O)N2CCC[C@H]2C(N)=O)cc1OC` the “scaled lipid accumulation score” value [2] was 0.02.

For `O=C(O)c1cc(=O)c2cccc(O)c2[nH]1` [Xanthurenic acid], the “scaled lipid accumulation score” value [2] was ≤ 0.

For `O=C(Nc1cc2cc[nH]c2cn1)c1ccccc1`, the “scaled lipid accumulation score” value [1] was ≤ -0.009 and the “scaled lipid accumulation score” value [2] was ≤ 0.

For `Cc1ccc(C(=O)Nc2ccc(CN3CCN(C)CC3)c(C(F)(F)F)c2)cc1C#Cc1cnc2cccnn12` [listing 1 of 3 here], the “scaled lipid accumulation score” value [1] was 1.06 (active).

For `Cc1ccc(C(=O)Nc2ccc(CN3CCN(C)CC3)c(C(F)(F)F)c2)cc1C#Cc1cnc2cccnn12` [listing 2 of 3 here], the “scaled lipid accumulation score” value [3] was 0.459 and the “scaled lipid accumulation score” value [2] was 0.533.

With `CCN1CCN(Cc2ccc(Nc3ncc4c(n3)N(C)c3ccccc3C(=O)N4C)cc2C(F)(F)F)CC1` the “scaled lipid accumulation score” value [3] was 0.012, the “scaled lipid accumulation score” value [4] was 0.132 and the “scaled lipid accumulation score” value [5] was 0.243. The “scaled lipid accumulation score” value [2] was 0.479.

With `Cc1ccc(C(=O)Nc2ccc(CN3CCN(C)CC3)c(C(F)(F)F)c2)cc1C#Cc1cnc2cccnn12` [listing 3 of 3 here] the “scaled lipid accumulation score” value [4] was 0.949 (active), the “scaled lipid accumulation score” value [5] was 1.1 (active) and the “scaled lipid accumulation score” value [2] was 1.14 (active).

With `CCN1CCN(Cc2ccc(NC(=O)c3ccc(C)c(Oc4ccnc5[nH]ccc45)c3)cc2C(F)(F)F)CC1` the “scaled lipid accumulation score” value [3] was 0.069, the “scaled lipid accumulation score” value [4] was 0.308 and the “scaled lipid accumulation score” value [5] was 0.809. The “scaled lipid accumulation score” value [2] was 0.792.

With `Cc1ccc(C(=O)Nc2ccc(CN3CCN(C)CC3)c(C(F)(F)F)c2)cc1C#Cc1cnc2[nH]ncc2c1` the “scaled lipid accumulation score” value [1] was 0.479 and the “scaled lipid accumulation score” value [2] was 0.258.

`CCN1CCN(Cc2ccc(NC(=O)c3ccc(C)c(/C=C/c4cnc5[nH]ccc5c4OC)c3)cc2C(F)(F)F)CC1` was tested, and the “scaled lipid accumulation score” value [5] was 0.888 (active) and the “scaled lipid accumulation score” value [2] was 1.11 (active).

With `COC(=O)N1CCN(Cc2cccc(NC(=O)Nc3ccc(C)nc3)c2F)CC1` the “scaled lipid accumulation score” value [1] was ≤ 0 and the “scaled lipid accumulation score” value [2] was 0.038.

For `CCCCC/C=C\C/C=C\CCCC/C=C\CCCC(=O)O` [5(Z),11(Z),14(Z)-Eicosatrienoic Acid], the “scaled lipid accumulation score” value [6] was ≤ 0.

In the case of `CC(S)C(=O)NCC(=O)O` (stereo unspecified) [Tiopronin], the “scaled lipid accumulation score” value [1] is reported as ≤ 0 and the “scaled lipid accumulation score” value [2] is reported as ≤ 0.

In the case of `CC(S)C(=O)NCC(=O)O` (stereo unspecified), the “scaled lipid accumulation score” value [2] is reported as ≤ 0.

For `CCCCCCCC/C=C\CCCCCCCCCCCC(=O)O` [13(Z)-Docosenoic Acid], the “scaled lipid accumulation score” value [6] was 0.016.

With `CCC(CO)Nc1nc(NCc2ccccc2)c2ncn(C(C)C)c2n1` [Roscovitine, (S)-Isomer] the “scaled lipid accumulation score” value [1] was ≤ 0.

For `CC1(C)S[C@@H]2[C@H](/N=C/N3CCCCCC3)C(=O)N2[C@H]1C(=O)O`, the “scaled lipid accumulation score” value [2] was ≤ 0.

`CCCCC[C@@](C)(O)/C=C/[C@H]1C=CC(=O)[C@@H]1C/C=C\CCCC(=O)O` [15(R)-15-methyl Prostaglandin A2] was tested, and the “scaled lipid accumulation score” value [6] was ≤ 0.

`CCCCc1c(-c2ccc(O)cc2)[nH]c2nccnc12` [Aloisine A, RP107] was tested, and the “scaled lipid accumulation score” value [1] was ≤ 0.

With `O=C(O)COc1cccc(-c2ocnc2-c2nc(-c3ccccc3)c(-c3ccccc3)o2)c1` the “scaled lipid accumulation score” value [2] was ≤ -0.006.

`CN1CCN(C2=Nc3ccccc3Sc3ccc(Cl)cc32)CC1` [Clothiapine] was tested, and the “scaled lipid accumulation score” value (library stock concentration: 5.8 mM) was 0.413.

With `O=C(O)C=CC(=O)O.OCCOCCN1CCN(C2=Nc3ccccc3Sc3ccccc32)CC1.OCCOCCN1CCN(C2=Nc3ccccc3Sc3ccccc32)CC1` [Quetiapine Fumarate] the “scaled lipid accumulation score” value [2] was 1.06 (active).

For `OCCOCCN1CCN(C2=Nc3ccccc3Sc3ccccc32)CC1`, the “scaled lipid accumulation score” value [2] was 0.251.

In the case of `OCCOCCN1CCN(C2=Nc3ccccc3Sc3ccccc32)CC1` [Quetiapine Fumarate], the “scaled lipid accumulation score” value [1] is reported as 0.061.

`OCCOCCN1CCN(C2=Nc3ccccc3Sc3ccccc32)CC1` [Quetiapine fumarate] was tested, and the “scaled lipid accumulation score” value (library stock concentration: 2.3 mM) was 0.28.

With `OCCOCCN1CCN(C2=Nc3ccccc3Sc3ccccc32)CC1` [Quetiapine] the “scaled lipid accumulation score” value (library stock concentration: 5.2 mM) was ≤ 0.

With `CCCCC[C@@H](O)/C=C/[C@H]1C(=O)C[C@H](O)[C@@H]1C/C=C\CCCC(=O)O` [15(R)-Prostaglandin D2] the “scaled lipid accumulation score” value [6] was ≤ 0.

For `O=C([O-])[C@H]1/C(=C/CO)O[C@@H]2CC(=O)N21.[Li+]` [Clavulanate lithium], the “scaled lipid accumulation score” value (library stock concentration: 9.7 mM) was ≤ 0.

In the case of `CCS(=O)(=O)Nc1ccc2[nH]c(O)c(C(=Nc3ccc(CN4CCCCC4)cc3)c3ccccc3)c2c1` [Hesperadin], the “scaled lipid accumulation score” value [1] is reported as ≤ 0 and the “scaled lipid accumulation score” value [2] is reported as 0.147.

`Cl.N=C(N)NCCC[C@H](N)C(=O)O` was tested, and the “scaled lipid accumulation score” value [2] was ≤ 0.

With `O=S(=O)(O)Oc1ccc(C(c2ccc(OS(=O)(=O)O)cc2)c2ccccn2)cc1` [Sodium Picosulfate] the “scaled lipid accumulation score” value [1] was ≤ 0 and the “scaled lipid accumulation score” value [2] was ≤ -0.001.

In the case of `Cc1ccc(C(=O)Nc2cccc(C(F)(F)F)c2)cc1Nc1nc(-c2cccnc2)nc2c1cnn2C` [listing 1 of 2 here], the “scaled lipid accumulation score” value [1] is reported as 0.942 (active) and the “scaled lipid accumulation score” value [2] is reported as 0.959 (active).

For `Cc1ccc(C(=O)Nc2cccc(C(F)(F)F)c2)cc1Nc1nc(-c2cccnc2)nc2c1cnn2C` [listing 2 of 2 here], the “scaled lipid accumulation score” value [3] was ≤ -0.016, the “scaled lipid accumulation score” value [4] was ≤ -0.016 and the “scaled lipid accumulation score” value [5] was ≤ -0.016. For the same compound, the “scaled lipid accumulation score” value [2] was 0.726.

With `Cc1ccc(C(=O)Nc2cccc(C(F)(F)F)c2)cc1Nc1cncc(C(N)=O)c1` the “scaled lipid accumulation score” value [3] was ≤ 0, the “scaled lipid accumulation score” value [4] was 0.035 and the “scaled lipid accumulation score” value [5] was ≤ 0. The “scaled lipid accumulation score” value [2] was 0.142.

For `Nc1ncnc2c1ncn2[C@@H]1O[C@H](COP(=O)(O)CP(=O)(O)OP(=O)(O)O)[C@H](O)C1O` (stereo partly drawn) [alpha,beta-Methylene adenosine 5'-triphosphate dilithium], the “scaled lipid accumulation score” value [2] was 0.242.
